Molecules are shown by their SMILES. Screen size: about 65,000 compounds; about 2,100 (3.2%) showed an effect of 50% or more. The median lay at about -52%. The entries come from a sample that favours strong results as a whole.

The assay deals with Plasmodium falciparum. As to the kind of experiment: Screen against P. falciparum Asexual Blood Stage (ABS), at 5uM. Format: functional, Dd2. As to conditions: tested at 5 uM.
Regarding `CC(C)c1cc(N2CCC3(CCN(C)C3)C2)ncn1` (stereo unspecified), the INHIBITION is given as -27.6%. In the case of `Cc1cccc(CN2C[C@H](OCc3csc(C)n3)[C@H]3COC[C@H]32)n1`, the INHIBITION is on record as -75.9%. As to `Cc1csc(CN2C[C@@H]3CN(C)CCO[C@@H]3C2)n1`, the INHIBITION is reported as -19.5%. Take `COc1cc(C)c(CN2CCC3(CC2)[C@H](O)C[C@@H]3OCCN)cc1C`: the INHIBITION is 77.2%.

As for `COc1ccc(C)cc1CC(=O)N1CCN(CC(C)O)CC1` (stereo unspecified), the INHIBITION was found to be -34.3%.

As to `CCc1cccc2c(CC(=O)N(C)CCN(C)C)c(C)[nH]c12`, the INHIBITION was 18.4%. As for `O=C(C1CCCC1)N1C[C@@H]2CCNC[C@@H]21`, the INHIBITION is recorded as -78.2%. In the case of `Cn1cnc(S(=O)(=O)N2C[C@H]3CN(Cc4cccnc4)C[C@H]3C2)c1` it was -85.8%.

Take `CN1CC[C@H](N(Cc2ccccc2)Cc2ccccc2)C[C@H](O)C1`: the INHIBITION was found to be 72.1%. As for `Cc1ccc(S(=O)(=O)N2C[C@@H]3CCN[C@@H]3C2)cc1`, the INHIBITION is given as 4.39%. For `Cc1ccc2c(c1)CN(C(=O)c1cccs1)C(CN(C)C)CO2` (stereo unspecified), the INHIBITION is 77.3%. With `c1cncc(CO[C@H]2CO[C@@]3(CCN(Cc4ccoc4)C3)C2)c1`, the INHIBITION stood at 23.3%. Regarding `Cn1ccnc1CNC1CCCOc2c1ccc1ccccc21` (stereo unspecified), the INHIBITION is 77.2%. With `CSc1ncc(CN2C[C@@H]3CC[C@H]2CN(C2CCOCC2)C3)cn1`, the INHIBITION was found to be -18.2%.

Regarding `CC(=O)N(c1ccc(C)cc1)c1nc(CN2CCCC(C)C2)cs1` (stereo unspecified), the INHIBITION is recorded as 83.2%. On to `c1cc(CN2CCOC3(CCCC3)C2)no1`, for which the INHIBITION is -101%. For the molecule `O=C(c1cccc(-n2cnnn2)c1)N1CCC2(CC1)OCCO2`, the INHIBITION is listed as -24.5%. On to `O=C([C@@H]1C[C@@H]2CCN(Cc3ccccn3)C[C@H]2O1)N1CCCO1`, for which the INHIBITION turned out to be -36.6%.

Regarding `Cc1cn2nc(N3CCCC3CC(C)(C)C)sc2n1` (stereo unspecified), the INHIBITION is given as 71.6%. Regarding `COc1cccc(C2=CCN(CCN3CCCC3=O)CC2)c1`, the INHIBITION is recorded as 12.8%. `Cc1ccc(CC(=O)N2CCN(C3CCOC3=O)CC2)cc1` (stereo unspecified): the INHIBITION worked out at -27.2%.

Consider `CCCC(=O)NS(=O)(=O)c1ccc(C#N)c(C(F)(F)F)c1`, for which the INHIBITION was -56%. In the case of `COc1cccc(CNc2cc(C)nc(-c3ccncc3)n2)c1OC`, the INHIBITION was found to be 89.3%.

With `CCOCC(O)CN1CCN(C(=O)Cc2ccccc2Cl)CC1` (stereo unspecified), the INHIBITION is -121%.

For the molecule `c1cnc(N2CCN3C[C@H](Oc4cncnc4)C[C@H]3C2)nc1`, the INHIBITION is listed as -102%.

`COc1cccc(CNC(CN2CCN(C)CC2)c2ccccc2)c1` (stereo unspecified): the INHIBITION was 82%. On to `CC(C)C(NC(=O)c1ccccc1)C(=O)N1CCC2(CC1)OCCO2` (stereo unspecified), for which the INHIBITION is reported as -37.3%.

Turning to `COCCN1CCN(Cc2ccoc2)Cc2cccnc21`, the INHIBITION is 21%. `CN(CCO)Cc1cc(Cl)ccc1OCC(O)CN1CCCCCC1` (stereo unspecified): the INHIBITION is recorded as 81.5%. In the case of `O=C1CO[C@@H]2CN(Cc3nccs3)C[C@H]2N1Cc1ccncc1`, the INHIBITION is -59.6%. In the case of `O=C(NCC1CC1)[C@H]1C[C@@H]2[C@@H](C1)OCCN2Cc1cccnc1`, the INHIBITION turned out to be -29.4%. As for `O=C(C1CC=CC1)N1CCC2(CC1)OCCO2`, the INHIBITION is given as -69.1%. As to `c1cc(CN2CCO[C@H]3[C@H](OCC4CCCC4)CC[C@@H]32)ccn1`, the INHIBITION was -71.1%.

For the molecule `c1ccc(Cn2cccn2)c(CN2CCC3(CCCNC3)C2)c1` (stereo unspecified), the INHIBITION is 85%. With `Cc1nccc([C@@H]2C[C@@H]3CCN(Cc4c(C)noc4C)C[C@H]3O2)n1`, the INHIBITION turned out to be -6.6%. With `CC(C)Nc1nc2c(c(NC3CC3)n1)CCN(Cc1nccn1C)CC2`, the INHIBITION was determined as 76.1%. For the molecule `Cc1ccc(CN2Cc3nnn(C)c3C(COCCN(C)C)C2)s1` (stereo unspecified), the INHIBITION is 73.9%.

In the case of `O=C([C@H]1C[C@H]2OCC[C@H]2N(Cc2ccccn2)C1)N1CCCCO1`, the INHIBITION is on record as -88.5%.

On to `CCOc1ccc(CNCCCn2ccnc2)cc1Cl`, for which the INHIBITION came to 87.7%. On to `COc1ccc(CN2C[C@H]3CCC[C@@H](CN(C)C4CC4)[C@H]3C2)cn1`, for which the INHIBITION is reported as 78.2%. On to `Cc1ccccc1C1(CN)CCOCC1`, for which the INHIBITION is 36.4%. Take `CC(C)CN1CCC2(CCCNC2)C1=O` (stereo unspecified): the INHIBITION came to 10.8%. In the case of `COc1cccc(CNC(C)c2ccc(-n3ccnc3)cc2)c1O` (stereo unspecified), the INHIBITION is on record as 79.5%.

Regarding `CC(C)N1[C@H](Cn2cncn2)C[C@@H]2CN(c3ncccn3)CC[C@@H]21`, the INHIBITION is given as -58.2%. With `c1cncc(COC[C@@H]2CCC[C@@]23CNCCO3)c1`, the INHIBITION is on record as 23.4%. As to `CN1CCN(Cc2ccccc2CNC(=O)c2cc(Br)ccc2F)CC1`, the INHIBITION was determined as 77.5%.

On to `CCN1CCC12CCN(C(=O)c1cc(C)on1)C2` (stereo unspecified), for which the INHIBITION stood at -10.1%.

Consider `CCOCc1nc2c(c(N3CCN4CCCC4C3)n1)CCNCC2` (stereo unspecified), for which the INHIBITION was found to be -33.2%. In the case of `CO[C@H]1CCN(Cc2cccc(C)n2)[C@@H]2CN(Cc3cccnc3)C[C@H]12`, the INHIBITION is listed as 70.4%. For `Cc1ccc(N2CCC3(CCCN3Cc3ccn(C)n3)CC2)nn1`, the INHIBITION is -63.5%. Regarding `Cc1ccc(-n2cnnn2)cc1NCC(=O)Nc1cc(F)ccc1F`, the INHIBITION turned out to be 72.3%. For the molecule `c1ccc(OC[C@@H]2CCC[C@@]23CNCCO3)nc1`, the INHIBITION is reported as 66.9%. In the case of `Cc1ccc(Oc2cc(F)ccc2O[C@@H]2CCC[C@@H](N)[C@H]2O)cc1` it was 91.1%. `O=C(N[C@H]1COC[C@@H]1N1CCCC1)c1csc(-c2cccs2)n1`: the INHIBITION came to 50.8%.

As to `O=C(Cc1ccccc1)N1CCN(CC(O)c2ccc(F)cc2)CC1` (stereo unspecified), the INHIBITION is listed as -118%. In the case of `Cc1ccccc1-n1cc(C2=CCN(CCn3cc[nH]c3=O)CC2)cn1` it was -111%. For the molecule `O=S1(=O)CCC(n2cc(C3=CCN(CCc4ccccc4)CC3)cn2)C1` (stereo unspecified), the INHIBITION came out at -45.5%. In the case of `Cc1ccc(Sc2ccc(CN3CCC4(CCCNC4=O)C3)o2)cc1` (stereo unspecified) it was 73.1%.

With `COc1ccccc1OCCN(C)c1cc(C)nc(N)n1`, the INHIBITION was determined as 70.2%.

Regarding `O=C(Nc1cccnc1)[C@@H]1C[C@H]2OCC[C@H]2N(Cc2nccs2)C1`, the INHIBITION is -80.7%. On to `COc1ccccc1CCN(C)Cc1nc(N)nc(N(C)C)n1`, for which the INHIBITION is 69.9%. Regarding `O=C(NCCCOCC1CC1)Nc1ccc(-n2cncn2)c(F)c1`, the INHIBITION is listed as 88.3%. As for `CC(CNS(=O)(=O)c1cccc(Cl)c1)N1CCN(C)CC1` (stereo unspecified), the INHIBITION is recorded as 78%.

As for `c1ccc(OC[C@]23COC[C@H]2CN(Cc2ccoc2)C3)nc1`, the INHIBITION was 15.8%. `COc1cc(CNCC(O)c2ccc(C)cc2)cc2c1OCCO2` (stereo unspecified): the INHIBITION was 48.2%. `c1cnc(Nc2ccc(C3CCCCN3)cn2)cn1` (stereo unspecified): the INHIBITION was found to be 13.6%.

On to `Fc1ccc(-c2nccnc2C2CCCNC2)cc1` (stereo unspecified), for which the INHIBITION was 76.6%. Consider `c1ccc(CCN2CCCC2c2cccc(Nc3nccs3)n2)cc1` (stereo unspecified), for which the INHIBITION is reported as 77%. With `O=C(C1CCC1)N1CCN(Cc2cccnc2)[C@H]2CS(=O)(=O)C[C@H]21`, the INHIBITION is -17.6%. Regarding `CC(C)CN1C(=O)CO[C@@H]2CNC[C@H]21`, the INHIBITION is -4.26%. As for `Fc1ccc2[nH]c(C3CCCN3Cc3c[nH]cn3)nc2c1` (stereo unspecified), the INHIBITION is recorded as 81%. In the case of `O=C1CC[C@@H]2[C@@H](CCN2Cc2ccccn2)N1CC1CC1` it was -65.4%; in that of `CCN(CC)C(CNC(=O)c1c(C)noc1C(C)C)c1ccsc1` (stereo unspecified), 78.7%. For the molecule `Cc1cc(CN2C[C@@H]3COC[C@H](C(=O)N4CCCCO4)[C@@H]3C2)no1`, the INHIBITION was -158%. For the molecule `CO[C@@H]1CCN(Cc2ccoc2)C[C@@H]1Cc1ccccc1`, the INHIBITION came to 89%. As to `CC(C)NC(=O)NC[C@H]1C[C@@H]2CCN1C[C@@H]2CN(C)c1ccccc1`, the INHIBITION is reported as -37.9%. Regarding `Cc1cnn(CC(C)NCc2cc(C#N)ccc2F)c1` (stereo unspecified), the INHIBITION turned out to be -49.9%. As to `CC(Cn1cncn1)NCc1n[nH]c2c1CCCCC2` (stereo unspecified), the INHIBITION is given as -49.3%. On to `CC1C(=O)Nc2cccnc2N1S(=O)(=O)c1ccc(C#N)c(Cl)c1` (stereo unspecified), for which the INHIBITION is recorded as -88.9%. For the molecule `Cn1ncc2c1NC(=O)CSC2c1ccccc1Cl` (stereo unspecified), the INHIBITION is -82.5%.

`Cc1nc(CN2CCCC2c2noc(C3CC3)n2)nc2ccccc12` (stereo unspecified): the INHIBITION is on record as 78.7%. In the case of `O=C1CSC(c2ccsc2)c2c(n(C3CCCC3)[nH]c2=O)N1` (stereo unspecified), the INHIBITION is -94.4%. The same measure for `Cc1c(C2SCC(=O)Nc3c2cnn3C(C)(C)C)cnn1C` (stereo unspecified): -41.3%; for `O=C(c1ccc(Cn2ccccc2=O)o1)N1CCC2(CC1)OCCO2`: 1.12%; for `Cc1ccc(C2(CN(C)Cc3sccc3C)CCNCC2)nc1`: 77.4%. For the molecule `Cn1ncc2c(N3CCCC4(CCNC4)C3)nc(C(C)(C)C)nc21` (stereo unspecified), the INHIBITION worked out at 38.2%.

Regarding `Cc1cc(CN2CC[C@H]3C[C@H](C)O[C@@H]3C2)no1`, the INHIBITION was -86.2%.

For `Cc1[nH]c2c(C)cccc2c1CC(=O)N(C)CCN(C)C`, the INHIBITION was 46.3%. The same measure for `C[C@H]1C[C@@H]2CCN(Cc3ccccn3)C[C@H]2O1`: -59.7%.

With `Cc1cccnc1CCNC(=O)[C@@]12CNC[C@@H]1CN(S(C)(=O)=O)C2`, the INHIBITION was -50.4%.

Take `CC(C)(C)C(=O)NCCNCc1ccc(Cl)c2cccnc12`: the INHIBITION was 77.7%. The same measure for `COc1ccc(-c2ccccc2CCN)c(OC)c1OC`: 81.8%; for `FC1(F)CCNCC12CCN(c1ccccn1)C2` (stereo unspecified): 58.6%. The same measure for `COc1ccc(C(=O)C2CCCN(CCc3ccccc3)C2)c(OC)c1` (stereo unspecified): 71.8%; for `CS(=O)(=O)NCc1cncc2c1CCN(CC1CCOC1)C2` (stereo unspecified): -80.3%; for `Cc1cc(CNC2(c3ccccc3)CCCCC2)on1`: 9.53%.

In the case of `O=C(c1ccoc1)N1CCC2(CC1)C(=O)N(CC1CC1)c1ccccc12`, the INHIBITION is 74.7%. Regarding `CNC(=O)[C@H]1C[C@H]2OCC[C@H]2N(CC2CC2)C1`, the INHIBITION is -40%. As to `Cc1cccc(NC(=O)N2CCC(CO)(Nc3ccccc3)CC2)c1`, the INHIBITION was -38.235%. With `O=C(c1ccc(Cl)cc1-n1cnnn1)N1CCC2(CC1)OCCO2`, the INHIBITION is -52.7%. As for `CC(C)NC(=O)[C@H]1C[C@@H]2[C@@H](C1)OCCN2Cc1cccnc1`, the INHIBITION is given as -95.4%.

For the origin of these results see ChEMBL document CHEMBL4513216, “Probing the Open Global Health Chemical Diversity Library for Multistage-Active Starting Points for Next-Generation Antimalarials” (ACS Infect Dis, 2020).
